Screens (PubChem)
TROY signal inh: inhibitors of TROY-driven NF-kB signaling, primary screen, Q293 LMP1-TROYcd cells, NF-kB luciferase, uHTS. Q293 LMP1-TROYcd NF-kB luciferase reporter, 4 h. inhibition, % at 10 µM. 360,000 tested, 0.98% active. AID 1347056, 2019;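 active = compounds whose plate-normalised and pattern-corrected inhibition of the luciferase reporter signal at the single screening dose is 50% or more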
TRAIL sens C8: viability loss with TRAIL in NB7+C8 cells, primary screen, TRAIL sensitizer project, cell-based, ATPlite luminescence; inhibition (viability loss, TRAIL sensitization), % at 10 µM; 360,000 tested, 1% active; AID 624354, 2012;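 active = compounds causing at least 50% loss of cell viability in the single-dose screen, relative to plate controls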
aSyn UTR inh: MLPCN primary screen, SNCA 5' untranslated region; alpha-synuclein 5'UTR reporter, inhibitor activity; inhibition, % (tested at 7.5 µM); 300,000 tested, 0.82% active; in the data active = inhibition above about 60%;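 note: H4 neuroglioblastoma cells stably carrying SNCA 5'UTR luciferase fusion; 0% = DMSO wells and 100% = positive control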
HIF-2a inh: HIF-2a reporter inhibitors, primary screen, luminescence, 786-0 RCC cells; inhibition, % at 18.8 µM; AID 624352, 2012; 360,000 tested, 0.72% active; 786-0 RCC cells HIF-2a reporter, luciferase luminescence, overnight;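 active = inhibition of the luminescence signal of 40% or more relative to plate controls, in a single-dose primary screen at 18.75 µM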
TWEAK-Fn14 inh: inhibitors of TWEAK-Fn14 signaling, primary screen, luciferase reporter cells, uHTS. 360,000 tested, 2% active. inhibition, % at 10 µM. TWEAK-stimulated Fn14 reporter cells, luciferase luminescence, 8 h; in the data active = inhibition above about 50%
HSP90 inh: HSP90 inhibitors, primary screen, cell lysate, luminescence; Heat shock protein HSP 90 (rabbit reticulocyte lysate; luciferase refolding); Rabbit reticulocyte lysate, luciferase refolding luminescence, 3 h; inhibition, % at 5.6 µM; 290,000 tested, 0.91% active; AID 1789, 2009;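 active = inhibition above the screen-wide mean plus 3 SD, computed separately per campaign, cut at about 16% in these data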;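 note: 0% = DMSO wells and 100% = 60 µM geldanamycin wells; inhibitors lower the luminescence because luciferase stays unfolded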
Active calls of the source: *; . = no result given. Rows were chosen to be rich in hits. Some 3.9% of all compounds tested hit in one or more screens of this group.

SMILES	TROY signal inh	TRAIL sens C8	aSyn UTR inh	HIF-2a inh	TWEAK-Fn14 inh	HSP90 inh
O=C(/C=C\c1ccco1)Nc1cc([N+](=O)[O-])ccc1F	4	-31	97*	-23	13	-1
CCc1nc(N)nc(N)c1-c1ccc(Cl)c([N+](=O)[O-])c1	10	80*	.	31	2	.
COc1cccc(Cn2c(NCc3cccnc3)nc3c2c(=O)n(C)c(=O)n3C)c1	7	82*	71*	27	-1	-1
CC(C)c1nnc(NC(=O)c2nc(S(=O)(=O)Cc3ccccc3F)ncc2Cl)s1	.	.	-72	.	.	-2
COc1ccc(N2C(=O)c3ccccc3NC(=O)C2C(=O)NCc2ccco2)cc1 (configuration not stated)	.	1	.	-16	.	.
O=C(CCCN1C(=O)/C(=C/c2cccs2)SC1=S)Nc1cccnc1	11	-7	-40	25	-14	0
COCc1cc(=O)[nH]c(SCCS(=O)(=O)c2ccc(Cl)cc2Cl)n1	13	-19	-18	12	55*	3
Cc1ccc(C(=O)Nc2nc3c(s2)CCCC3)o1	-14	65*	-10	-131	50	6
Cc1ccc(Cl)cc1-n1ncc2c(NNC(=O)c3ccco3)ncnc21	-2	-17	-31	6	63*	-8
O=C(ONC1=NCCCCC1)c1ccc(Cl)cc1	-12	83*	6	30	-94	3
O=C(NNc1nc2ccc(F)cc2s1)c1cccc(F)c1	-1	12	4	-147	-7	0
O=C(CN1C(=O)c2ccccc2S1(=O)=O)Nc1ncc(Cl)cc1Cl	55*	9	.	32	75*	.
Clc1ccc(/C=N/Nc2nnc(Cl)c3ccccc23)cc1	-50	27	-165	-198	-45	2
C#CCNC(=O)C[C@@H]1C[C@@]2(C(=O)OC)CCCCC=C2N(Cc2ccc(Cl)cc2Cl)C1=O	3	-7	.	12	-3	.
Oc1c(CN2CCN(c3ccccc3)CC2)cc(Br)c2cccnc12	-28	27	85*	17	-48	4
O=C(NCc1ccc(F)cc1)Nc1ccccc1	-32	-2	-108	-137	-31	2
CCN(CC)C(=O)CSc1nc(-c2ccc(C)cc2)nc2c1COC(C)(C)C2	58*	2	-1	3	58*	3
CC1(C(=O)NS(=O)(=O)C2CC2)CCCN(C(=O)c2cccc(OC(F)(F)F)c2)C1 (configuration not stated)	-10	1	.	4	10	.
O=C(Nc1nc2ccccc2[nH]1)C1CCCC1	-78	9	-80	-244	-9	-2
COCCNC(=O)c1cccc(Nc2nc(-c3ccccc3)c3cc(Cl)ccc3n2)c1	32	14	2	2	63*	-2
CC(C)c1ccc(-c2cc(C(=O)NN3CCN(C)CC3)c3ccccc3n2)cc1	-41	77*	-117	-165	-32	-5
O=C(O)CCN1C(=O)/C(=C\c2cccc(Oc3ccccc3)c2)SC1=S	34	-6	-8	72*	41	6
O=c1ccn([C@@H]2O[C@H](CNCc3cccn3-c3nccs3)[C@@H](O)[C@H]2O)c(=O)[nH]1	4	-7	.	5	9	.
Cc1c(C(=O)N2CCN(c3ccccc3)CC2)sc2ncnc(N3CCN(c4ccccn4)CC3)c12	33	-1	5	13	45	-3
O=S(=O)(Nc1cc(Cl)ccc1-n1cncn1)c1ccccc1Cl	10	12	.	9	6	.
SMILES	TROY signal inh	TRAIL sens C8	aSyn UTR inh	HIF-2a inh	TWEAK-Fn14 inh	HSP90 inh
COc1cccc(-c2nnc3sc(C4CCCCC4)nn23)c1	52*	11	19	-75	64*	1
COc1ccc(-c2cn[nH]c2-c2ccc(OC)cc2O)cc1	43	-2	41	9	78*	-1
Cc1cccnc1NC(=O)c1sc2ccccc2c1Cl	-14	54*	-70	-172	7	0
CC/C(=N\Nc1ccccc1[N+](=O)[O-])c1ccc(O)cc1	53*	-4	-90	-115	5	6
CC1(C)N=C(N)N=C(N)N1c1ccc(OCC(=O)N2CCOCC2)cc1	9	75*	.	11	-21	.
CCOC(=O)[C@H]1[C@H]2COc3cc(OC)ccc3[C@@H]2N2C(=O)CN(Cc3ccc(OC)cc3)C(=O)[C@@]12C	5	-35	.	6	-29	.
CC(=O)Nc1ccc(NC(=O)COC(=O)/C(=C/c2ccccc2)n2nnnc2C)cc1	-6	21	-15	23	39	8
CC(=O)Nc1cccc(-c2ccnc3c2CC(C)(C(=O)Nc2ccc(Cl)c(C(F)(F)F)c2)O3)c1 (configuration not stated)	50	20	.	-5	15	.
Cc1ccc(N=Cc2c(O)c3ccccc3oc2=O)c(C)c1	55*	2	-14	-196	57*	6
Cc1ccccc1NC(=O)c1c(C)cc(=O)oc1C	-15	2	-14	13	7	7
CC(C)NC(=O)Nc1ccc2c(c1)C(=O)N([C@H](C)CO)C[C@H](C)[C@@H](CN(C)S(=O)(=O)c1ccccc1)O2	-4	-12	.	5	-2	.
CCCC(=O)Nc1ccc(-c2csc(N/N=C\c3ccncc3)n2)cc1	-37	71*	-116	-174	20	0
O=C(COC(=O)c1nc(Cl)ccc1Cl)c1ccc[nH]1	8	-7	-2	-9	-2	.
CC1(C(=O)NCC2CC2)CCN1C(=O)C1(c2ccccc2)CC1 (configuration not stated)	-15	-9	.	13	-7	.
O=C(N/N=C/C(Cl)=C/c1ccccc1)c1ccncc1	-11	16	12	-26	1	1
CCC(C)(C)n1nnnc1CN1CCC(c2nc3ccc(C)cc3[nH]2)CC1	-7	20	22	-22	10	-1
CCOC(=O)CCCCCC(=O)Nc1ccc2c(c1)C(=O)N([C@H](C)CO)C[C@H](C)[C@@H](CN(C)C(=O)Nc1ccccc1)OCCCC[C@@H](C)O2	6	10	.	-3	0	.
